# Results filed as inconclusive are left out. The source made the active and inactive calls. How the source made its calls: active means hit-call score of the fitted dose curve at least 0.9, where 1 is the maximum; inconclusive means response in the unintended direction; inactive means score below 0.9.
# Biological target: human Cyclin-Dependent Kinase 6 (CDK6), CDK6 (gene 1021) (UniProt Q00534)
# Assay: NVS_ENZ_hCDK6: NovaScreen (NVS) Enzymatic Assay for human Cyclin-Dependent Kinase 6 (CDK6)
# Protocol: NVS_ENZ_hCDK6 is a biochemical, single-readout assay that uses extracted gene-proteins in a cell-free assay. Measurements were taken 1 hour after chemical dosing in a 384-well plate.NVS_ENZ_hCDK6 is one of one assay component(s) measured or calculated from the NVS_ENZ_hCDK6 assay. It is designed to make measurements of enzyme activity, a form of enzyme reporter, as detected with fluorescence intensity signals by Fluorescence and electrophoretic mobility shift technology.Data from the assay component NVS_ENZ_hCDK6 was analyzed into 1 assay endpoint. This assay endpoint, NVS_ENZ_hCDK6, was analyzed in the positive analysis fitting direction relative to DMSO as the negative control and baseline of activity. Using a type of enzyme reporter, loss-of-signal activity can be used to understand changes in the enzymatic activity as they relate to the gene CDK6. Furthermore, this assay endpoint can be referred to as a primary readout, because this assay has produced multiple assay endpoints where this one serves a enzymatic activity function. To generalize the intended target to other relatable targets, this assay endpoint is annotated to the kinase intended target family, where the subfamily is serine/threonine kinase.
# Binding assays used specific radioligands (tritiated, iodinated) with non-radioactive competitive displacement ligands in agonist or antagonist protocols (as indicated) and various reference compounds and inhibitors to titrate specific binding to receptors and transporters. Most enzyme assays (CYPs, kinases, phosphatases, proteases, HDACs) used recombinant protein and specific substrates (fluorescence mostly, some colorimetric and radioactive) and inhibitors, followed by a biochemical separation of substrate and product. All assays for the biochemical HTS were initially run in duplicate at a single concentration (10 uM for CYP450 assays and 25 uM for all others). […] Each assay was run with positive and negative controls, and concurrent controls on every plate. The follow-up (secondary) screen tested active chemical-pairs in concentration series, as well as a few additional assays not tested in the primary screen, some selected negative inactives, and several cases re-run in the concentration series for confirmatory purposes.
# Sequence of human Cyclin-Dependent Kinase 6 (CDK6), CDK6 (gene 1021) (Q00534 whole entry, looked up): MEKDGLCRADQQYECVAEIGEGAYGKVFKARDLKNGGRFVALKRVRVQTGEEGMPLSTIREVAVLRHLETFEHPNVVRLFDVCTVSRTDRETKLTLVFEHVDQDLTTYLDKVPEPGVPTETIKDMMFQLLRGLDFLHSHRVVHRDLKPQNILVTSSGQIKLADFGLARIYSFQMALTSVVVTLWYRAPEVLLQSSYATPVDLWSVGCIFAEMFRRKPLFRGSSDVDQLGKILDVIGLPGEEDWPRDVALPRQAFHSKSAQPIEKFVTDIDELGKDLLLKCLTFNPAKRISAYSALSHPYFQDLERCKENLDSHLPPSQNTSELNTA
SMILES,AC50,outcome
CN(C)[C@@H]1C(=O)C(C(N)=O)=C(O)[C@@]2(O)C(=O)C3=C(O)c4c(O)cccc4[C@@](C)(O)[C@H]3[C@H](O)[C@@H]12,23.1 µM (active),
S=C(S)NCCNC(=S)S.[Mn+2].[S-]C([S-])=NCCN=C([S-])[S-].[Zn+2],9.65 µM (active),
Nc1c(Cl)c(Cl)nc(C(=O)O)c1Cl,,inactive
S=C([S-])NCCNC(=S)[S-].[Mn+2],10.5 µM (active),
